The whole screen tested about 2,100 compounds, of which about 1,100 (52%) were called active. About 27% were inconclusive and are not listed. Calls come from the whole dose curve; as a rule, active = well fitted inhibition curve with a large enough effect; inconclusive = small, poorly fitted or top-dose-only effect; inactive = no such curve, though single readings can be large or run the other way. So high a share suggests a set chosen from earlier hits. Some of the results follow.
What follows are molecules tested against DNA dC->dU-editing enzyme APOBEC-3G (Homo sapiens) (UniProt Q9HC16) (assay: qHTS for inhibitors of Vif-A3G interactions: Cherry picks counterscreen). Settings: HeLa A3G-eYFP + Vif (tagged APOBEC3G with the HIV-1 protein that degrades it), eYFP fluorescence, 24 h.
In short: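 HeLa cells stably expressing A3G-eYFP and Vif were treated for 24 h at 37 deg C with compounds at several concentrations; yellow fluorescence (Ex 488 nm, Em 500-530 nm) read by Acumen Explorer, MG132 as positive control.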
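Note: hits raise yellow fluorescence by blocking Vif-driven A3G-eYFP degradation; nearly all actives have a fitted effect of over 70% in size.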
Potency is the fitted concentration of half-maximal effect.
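Throughout, for max response: max response given as percent of control signal.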

Chain of DNA dC->dU-editing enzyme APOBEC-3G (Homo sapiens) (Q9HC16 whole entry, looked up): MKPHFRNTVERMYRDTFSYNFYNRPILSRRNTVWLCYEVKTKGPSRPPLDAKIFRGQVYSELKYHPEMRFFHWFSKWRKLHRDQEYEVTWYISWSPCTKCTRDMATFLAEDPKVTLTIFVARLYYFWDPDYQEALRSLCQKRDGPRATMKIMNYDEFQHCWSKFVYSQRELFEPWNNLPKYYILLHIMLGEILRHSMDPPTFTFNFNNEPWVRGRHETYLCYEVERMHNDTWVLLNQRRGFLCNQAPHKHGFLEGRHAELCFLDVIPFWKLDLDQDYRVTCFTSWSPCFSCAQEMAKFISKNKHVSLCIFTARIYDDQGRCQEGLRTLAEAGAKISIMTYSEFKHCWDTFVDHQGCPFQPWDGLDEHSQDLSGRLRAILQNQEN

SMILES | Potency | max response
CN(C)c1ccc2ccc3cccc4ccc1c2c34 | 13 µM (active) | 
CS(=O)(=O)Nc1ccc(C2=NN(S(C)(=O)=O)C(c3ccc4c(c3)OCO4)C2)cc1 (configuration not stated) | 14 µM (active) | 
COc1ccc2c(c1)c(/C=C/c1cc[n+](C)cc1)cn2C | 2.23 µM (active) | 
O=[N+]([O-])c1ccc(N/N=C/c2c[nH]c3ccccc23)c(S(=O)(=O)Nc2ccc(Cl)cc2)c1 | 23.1 µM (active) | 
CCSc1nccc(-c2nn(-c3ccc(C)cc3)ccc2=O)n1 | 3.53 µM (active) | 
COc1ccc2nc(SCC(=O)N3CC(=O)Nc4ccccc43)c(C#N)cc2c1 | 18.4 µM (active) | 
Cc1ccc2nc3sc(C(=O)N4CCCc5ccccc54)c(N)c3cc2c1 | 7.9 µM (active) | 
COc1ccc(NC(=O)C2Cc3c(-c4cccc(NC(C)=O)c4)ccnc3O2)cn1 (configuration not stated) | 14 µM (active) | 
COc1ccccc1NC(=O)Cc1ccc(-c2ccccc2)cc1 |  | -14.2% (inactive)
Cc1cc(C)c2nccc(/C=C/c3ccc(N(C)C)cc3)c2c1 | 11.6 µM (active) | 
Cc1ccc(NC(=O)C2CCN(S(=O)(=O)c3ccc(Cl)c(C(F)(F)F)c3)CC2)nc1 |  | 8.66% (inactive)
CCOc1ccccc1C1CC(=O)NC2=C1C(=O)CCC2 (configuration not stated) | 12.5 µM (active) | 
COc1ccc(/C=C/C=C2\NC(=S)NC2=O)cc1 |  | -11.7% (inactive)
COc1ccccc1NS(=O)(=O)c1cc([N+](=O)[O-])ccc1N/N=C/c1sc(N2CCOCC2)nc1-c1ccccc1 | 0.58 µM (active) | 
Nc1c(C(=O)N/N=C/c2ccccc2Cl)oc2nc(-c3ccccc3)cc(-c3ccco3)c12 | 2.91 µM (active) | 
CCOc1ccc(/C=N/NC(=O)c2cc3c(OC)cccc3[nH]2)cc1 |  | 2.03% (inactive)
CC(OC(=O)/C(C#N)=C/c1ccc(N(C)C)cc1)C(=O)N(C)Cc1ccccc1 (configuration not stated) | 23.1 µM (active) | 
Cc1ccc(S(=O)(=O)C(C#N)c2nc3ccccc3nc2N2CCCC2)cc1 (configuration not stated) | 16.4 µM (active) | 
COc1ccc2nc(NC(=O)Nc3ccccc3OC)sc2c1 | 4.44 µM (active) | 
Cc1cc(N)cc(C)c1-c1c(Br)cc(N)cc1Br | 8.86 µM (active) | 
Cc1ccc(C(=O)NN(C)c2nc3ccccc3nc2C(F)(F)F)cc1 | 6.27 µM (active) | 
CC(=O)Nc1ccc(NC(=O)C/C(C)=N/NC(N)=S)cc1 |  | 2.45% (inactive)
